Laboratory results as given in ChEMBL document CHEMBL3988442, “University of Dundee, Small-Polar-MMV Screening Library” (2021).
Among all 48,000 compounds or so, about 13,000 (27%) showed an effect of 50% or more. The list shows a part of the results.

tested on: Wolbachia pipientis; test: Anti-Wolbachia Cell-Based Screen; format: functional; parameters: scale not given: in the data most compounds retested in dose-response had high values; conditions: 5 µM

SMILES | Percent Effect [%]
CC(=O)NCCCSC1CCN(c2c(F)cccc2F)C1=O (configuration not stated) | 8.134
CCc1noc(C)c1C(=O)N1CCCN(Cc2cscn2)CC1 | 149
CN(C)CC1CN(Cc2coc(-c3cccs3)n2)CCO1 (configuration not stated) | -7.744
CCC1CN(C(=O)c2cncc(C)c2)CCC(=O)N1Cc1ccccc1 (configuration not stated) | -10.11
COC(=O)C(NC(=O)Nc1ccc(C(C)=O)cc1)C(C)C (configuration not stated) | 123.5
O=C(NCCOc1ccc(C(F)(F)F)cn1)c1ccoc1 | 0.7109
COc1ccc(CNCCc2cc(F)cc3c2OCOC3)cc1O | 19
Cc1ccc(-c2noc(C(C)NS(C)(=O)=O)n2)cc1 (configuration not stated) | 98.3
CS(=O)(=O)NC1CCN(C(=O)NCC2CCCO2)CC1 (configuration not stated) | -8.8
Cn1ncc2c(=O)[nH]c(CN3CCCC3c3cccs3)nc21 (configuration not stated) | -2.053
CCn1nc(CC(C)C)cc1C(=O)N1CCC(n2cnnc2)CC1 | 19.79
Cc1ccc(C(=O)N2CCC3(CC2)c2ccccc2[C@@H](N)[C@@H]3O)c(=O)[nH]1 | 1.157
Cc1nn(C)c(C)c1S(=O)(=O)NCCn1ccc(-c2cccs2)n1 | -20.8
N#Cc1cccc(S(=O)(=O)N2CCCCC2CCN2CCCC2=O)c1 (configuration not stated) | 2.931
Cl.O=C(c1ccccc1)N1CCC2(CC1)CNc1c(F)cccc12 | 97.7
COCc1nn(CC2CC2)c2c1CN(C(=O)c1ccno1)CC2 | 1.769
Cc1cccc(CS(=O)(=O)c2nnc([C@@H](N)Cc3ccccc3)o2)c1.Cl | 119.9
Cc1ccsc1CN(CCN(C)C)C(=O)c1ccccc1C#N | -7.458
CC(C)(C)C(O)CCNC(=O)c1ccc(F)cc1Cl (configuration not stated) | 15.76
CS(=O)(=O)NCC1CCCCN1C(=O)c1ccsc1 (configuration not stated) | -1.868
CCOc1ccccc1CNC(=O)N1CCC(n2cncn2)CC1 | 121.4
COc1ccc2c3c1CN(S(C)(=O)=O)CC3=CC(C)(C)CO2 | 106.6
CCc1[nH]c2c(CNC(=O)C3CCCN(C)C3)cc(C)cc2c1C (configuration not stated) | -27.93
Cc1nn(CC(=O)N2CCN(c3cnccn3)CC2)c(C)c1Cl | 4.895
COc1cccc(-c2ncc3c(n2)N(C)CCN(CCN(C)C)C3=O)c1 | 82.33
Cc1ccc(-c2ccc(C(=O)NCC(N)=O)c(F)c2)cc1 | -9.702

SMILES | Percent Effect [%]
Cc1cc(C)nc(Nc2cccc(C3CCCN(CCO)C3)n2)n1 (configuration not stated) | 75.7
Cc1ccc(OC(C)CNC(=O)c2c[nH]nn2)cc1 (configuration not stated) | 4.97
Cc1nc(CN(C)C2CCCN(c3ccccc3)C2)no1 (configuration not stated) | 85.51
Cc1nn(CCO)c(C)c1CNC1CCCCc2ccccc21 (configuration not stated) | 2.659
CC(C)c1nnc(NC(=O)NCc2ccnc(N(C)C)c2)s1 | -3.838
O=C(C1CCCC1)N1CC[C@]2(O)CCN(Cc3ncccn3)C[C@@H]2C1 | -5.051
Cc1ccc(CN2CCN(c3ncccc3C(N)=O)CC2CCO)cc1 (configuration not stated) | 0.06546
Fc1ccccc1-c1noc2c1CN(CC1CC1)CC2 | -13.76
CCc1n[nH]c(C2CN(Cc3csc(COC)n3)CCO2)n1 (configuration not stated) | 0.7556
O=C(CNC(=O)c1cnc2ccccc2c1O)NCCn1ccnc1 | -3.022
NC(=O)c1cccc(CCNC(=O)N2CCCC2)c1 | -5.891
CCc1n[nH]c(C2CN(C(=O)c3ccnc(N(C)C)c3)CCO2)n1 (configuration not stated) | 149.1
CCN(C)CCNC(=O)Cc1nc(-c2ccco2)oc1C | -18.21
O=C(NC1CC1)N1CCc2ccc(=O)n(Cc3ccncc3)c2CC1 | 23.4
CC(C)N(Cc1ccccc1)Cc1nnsc1Cl | 2.332
Cc1ccc(N2CC[C@H]3OCC[C@@]3(C(=O)N3CCCC3)C2)nn1 | 99.3
CCN(CC)C(CNS(=O)(=O)c1ccc(C(=O)NC)cc1)c1ccco1 (configuration not stated) | 0.6188
CCCC(=O)NC1CCCN(c2cncc(Br)c2)C1 (configuration not stated) | 2.547
Cc1cc(N(C)C)nc(C2(C)CCNCC2)n1 | 87.74
Cc1nn(C)cc1-c1cncn1CCN(C)C1CCCC1.Cl | 82.1
CN(C)c1ccc(C(=O)N2C[C@@H](CN3CCCCC3)[C@@H](CO)C2)cc1 | -5.628
COCC(=O)N1Cc2cnc(Cc3ccc(OC)cc3)nc2C1 | -9.911
CCc1nc(C)c(CNC(=O)CCCN2CCCCC2)s1 | -7.179
CC(C)OC(=O)N1C[C@H]2CC[C@@H]1CN(C(=O)c1ccccc1)C2 | -6.398
NC(=O)CC1c2cccnc2C(=O)N1Cc1ccccc1 (configuration not stated) | 97.87
CCN(c1cc(C)cc(C)c1)S(=O)(=O)c1cc(C(=O)O)cs1 | 116.9

SMILES | Percent Effect [%]
CC(NCc1c(C(C)C)nn(C)c1N1CCOCC1)C(N)=O (configuration not stated) | 1.644
CC(C)[C@H](NC(=O)NC1CCS(=O)(=O)C1)C(=O)NCc1ccccc1Cl (some centres not stated) | -0.7444
Cc1cccc(N2CCC(NC(=O)CCCc3cccs3)CC2)n1 | -12.55
CC(Nc1ccc(CC(=O)N(C)C)cc1)C(=O)N(C)CCC#N (configuration not stated) | 3.748
Cc1noc([C@]23COC[C@H]2CN(S(C)(=O)=O)C3)n1 | 1.796
Cc1ccsc1[C@@H]1CCN(C(=O)CCC(=O)N2CCCCCC2)C[C@H]1O | -6.445
CC(=O)N1CC[C@H](c2nc3cc(C)ccc3o2)C1 | -3.722
COc1ccccc1C(=O)N(C)Cc1nnc2ccccn12 | 155.2
CCOC(=O)N1CCN(CC(=O)Nc2ccc(F)cc2Cl)CC1 | -11.41
COCCN(Cc1ccoc1)C(=O)c1cccnc1SC | 9.468
CCN(CC)C(=O)Cn1cc(C(=O)NCCc2nc(C)c(C)s2)nn1 | -0.7768
Cc1cc(C)n(CC(=O)NC(Cc2ccsc2)c2ccccn2)c(=O)n1.Cl (configuration not stated) | -15.12
CCC(C)(NCc1nnc(C(C)(C)C)o1)c1nccs1 (configuration not stated) | -1.916
CCN(CCC(=O)NC1CC1)Cc1ccc(Cl)s1 | -9.828
O=C(CCC(=O)N1CCC(Cc2ccc(CO)cc2)C1)c1ccccc1 (configuration not stated) | -6.413
Cn1c(=O)oc2ccc(NC(=O)N3CCSCC3)cc21 | -14.24
Cc1ccc(CN2CCO[C@@H]3C[C@@H](C(=O)NC(C)C)C[C@H]32)o1.O=C(O)C(F)(F)F | -8.614
Cc1cccc(S(=O)(=O)NCC(C)N2CCN(C)CC2)c1Cl (configuration not stated) | -7.911
Cc1nnsc1CN(C)C(=O)CCn1cnc2ccccc21 | -11.62
NC(=O)c1cccc(OCC(=O)N2CCCC(n3ccnc3)C2)c1 (configuration not stated) | 113
COc1ccc(CN2CCOC[C@H]2c2nc(-c3ccncc3)c[nH]2)cc1 | -8.206
Cc1nc2c(c(NCc3cnc4c(c3)CCC4)n1)CNC2 | 90.56
CN1CCN(C[C@@H]2CN(C(=O)c3ccccc3C#N)C[C@@H]2CO)CC1 | 6.523
CC(=O)N1CCC(C(=O)NCCN2CCC(C)CC2)CC1 | -2.341
CNC(=O)C1CN(C(=O)c2ccccc2)Cc2cn(C)nc21 (configuration not stated) | 107.7
NC(=O)CCCNC(=O)c1cc(Br)c2c(c1)OCCO2 | -9.821

SMILES | Percent Effect [%]
CC(C)C(=O)N1CCOC2(COCCN(c3ncccn3)C2)C1 (configuration not stated) | 1.497
COc1nn(C)cc1C(=O)N1CCC(C)CC1 | 127.9
Cc1nonc1CN(C)Cc1nc(-c2ccccc2Cl)oc1C | -14.91
Cc1ccccc1CC(=O)N(C)C1CCCC1 | -4.156
CCCc1nc(N(C)CCN2CCCCCC2)c2cnn(C)c2n1 | 11.67
CNC(=O)CC1CC2(CCNCC2)c2cc(F)ccc21 (configuration not stated) | 95.41
CC(C)COc1cncc(N2CCCC(CC(N)=O)C2)n1 (configuration not stated) | 119.8
Cc1nn(CC(=O)N2CCCC2Cn2cccn2)c(C)c1Cl (configuration not stated) | -2.085
CSCCC(=O)N1CCc2c(ncnc2N2CCOCC2)C1 | -13.57
Cc1nn(C)c(N2CCOCC2)c1CNCc1ccc(N(C)C)nc1 | 80.75
CCN(CC)CCn1c(NC(=O)c2scnc2C)nc2ccccc21 | 105.9
CCOc1cccc(CNC2CCCN(Cc3noc(C)n3)C2)c1 (configuration not stated) | 100.5
CC(O)CN1CCN(C(=O)c2cccc(CC#N)c2)CC1 (configuration not stated) | 0.248
Cc1cc(C)c(CNC(=O)N2CCC(N3CCNC3=O)CC2)c(C)c1 | -1.308
CCCN(Cc1nccn1C)C(=O)C(CC)Nc1cccc(OC)c1 (configuration not stated) | -30.45
O=C(N1CCOCC1)N1CCCC1c1nc(-c2ccccn2)no1 (configuration not stated) | 12.43
Cc1ccc(C(=O)N2C[C@@H](OCC3CCOCC3)[C@H]3OCCC[C@H]32)o1 | -9.797
O=C(Nc1cccc(F)c1)C1CCN(Cc2noc(C3CC3)n2)CC1 | -5.725
NC(=O)CCn1cc(CNCCCc2csc(N)n2)c2ccccc21 | 2.752
CC(C)c1noc(CN2CCN(C(=O)c3ccccc3F)CC2)n1 | 4.935
O=C(c1cc(C2CC2)nc2onc(-c3ccccc3)c12)N1CCOCC1 | 3.139
Cc1noc(C2CCCCN2C(=O)C2CCN(C(C)C)CC2)n1 (configuration not stated) | -32.36
Cc1cnn(CC2CCCN2Cc2nnc(C(C)C)o2)c1 (configuration not stated) | 94.36
CN(C)CCn1c(=O)oc2ccc(NC(=O)C3CCCO3)cc21 (configuration not stated) | 1.023
